PubChem BioAssay AID1053117 (Broad Institute, 2014)
Results with a measured potency or affinity are listed apart. Calls of active or inactive are those of the source.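 The calls were made as follows: active = compounds lowering cell ATP signal with a fitted half-effect dose at most twice the top valid dose; inconclusive = flat curve with 30 to 70% signal loss, or bad fit; inactive = wrong direction, flat within 30%, or weaker than limit.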

Experiment: viability loss in HEK293 kidney cells – cell-based, cherry-picks, set 5, cytotoxicity control, dose response (AID 1053117);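 also: more negative means greater loss of ATP signal and more cytotoxicity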
Conditions: HEK293T viability, CellTiter-Glo ATP luminescence, 72 h; series mostly up to 26 µM

Which outcome does the source give for `Nc1nc(-c2cc3c(cc2Cl)OCCO3)cs1` here?
The outcome was “inactive”.

With `O=C(CC1Nc2ccccc2NC1=O)Nc1ccc2c(c1)OCO2` (stereo not drawn) as the compound, how does the outcome read?
The outcome was “inactive”.

With `Cc1c(NC(=O)c2ccc3nsnc3c2)cccc1[N+](=O)[O-]` as the compound, how does the outcome read?
Its outcome is “inactive”.

With `N#C[C@@H]1[C@H](c2ccccc2C2=CCCCC2)[C@H](CO)N1S(=O)(=O)c1ccccc1` as the compound, how does the outcome read?
Its outcome is “inactive”.

For `C[C@@H]1CN([C@H](C)CO)C(=O)c2cccc(NC(=O)Nc3ccc(C(F)(F)F)cc3)c2O[C@H]1CN(C)C(=O)Nc1cccc2ccccc12`, which outcome is on record?
The outcome was “inactive”.

With `C[C@H]1CN([C@@H](C)CO)C(=O)c2cc(NC(=O)C3CCCCC3)ccc2O[C@H]1CN(C)Cc1ccc(-c2ccccc2)cc1` as the compound, how does the outcome read?
Its outcome is “inactive”.

Which outcome does the source give for `C[C@H](CO)N1C[C@H](C)[C@H](CN(C)Cc2ccc(-c3ccccc3)cc2)Oc2ccc(NC(=O)C3CCCCC3)cc2C1=O` here?
Its outcome is “inactive”.

With `COc1cccc(CNC(=O)CCc2nnc3ccc(NCCCN4CCCC4=O)nn23)c1` as the compound, how does the outcome read?
Its outcome is “inactive”.

Which outcome does the source give for `NC(=O)C1=C[C@H](c2coc3ccccc3c2=O)C[C@H](OCCCCO)O1` here?
Its outcome is “inactive”.

With `COC(=O)C[C@@H]1CC[C@@H]2[C@@H](COc3ccc(NC(=O)Cc4cccs4)cc3C(=O)N2C)O1` as the compound, how does the outcome read?
The outcome was “inactive”.

Which outcome does the source give for `Cc1ccc(N(CC(=O)NCc2ccco2)S(=O)(=O)c2ccccc2)cc1` here?
Its outcome is “inactive”.

For `O=c1c2cc(N3CCOCC3)ccc2[nH]c(=S)n1Cc1ccc(Cl)cc1`, which outcome is on record?
Its outcome is “inactive”.

With `C[C@@H]1CN([C@H](C)CO)C(=O)c2cc(-c3ccccc3)cnc2O[C@@H]1CN(C)C(=O)c1cccc(F)c1` as the compound, how does the outcome read?
Its outcome is “inactive”.

With `C[C@H](CO)N1C[C@H](C)[C@@H](CN(C)Cc2ccc(-c3ccccc3)cc2)Oc2ccc(NC(=O)C3CCCCC3)cc2C1=O` as the compound, how does the outcome read?
Its outcome is “inactive”.

For `C[C@H](O)C#Cc1ccc2c(c1)O[C@@H](CN(C)C)[C@H](C)CN([C@@H](C)CO)S2(=O)=O`, which outcome is on record?
Its outcome is “inactive”.

With `C[C@@H](O)C#Cc1ccc2c(c1)O[C@@H](CN(C)C)[C@@H](C)CN([C@@H](C)CO)S2(=O)=O` as the compound, how does the outcome read?
Its outcome is “inactive”.

Which outcome does the source give for `O=C(CSc1nc2ncc(Cl)cc2[nH]1)c1c[nH]c2ccccc12` here?
The outcome was “inactive”.

With `C[C@@H]1CN([C@@H](C)CO)C(=O)c2cccc(NC(=O)Nc3ccc(C(F)(F)F)cc3)c2O[C@H]1CN(C)C(=O)Nc1cccc2ccccc12` as the compound, how does the outcome read?
The outcome was “inactive”.

With `O=C(C[C@@H]1C[C@@H]2c3cc(NC(=O)c4ccc5c(c4)OCO5)ccc3O[C@@H]2[C@@H](CO)O1)NCc1ccc(Oc2ccccc2)cc1` as the compound, how does the outcome read?
The outcome was “inactive”.

For `COCC(=O)Nc1ccc2c(c1)C(=O)N(C)[C@H]1CC[C@@H](CC(=O)NCc3ccccc3Cl)O[C@H]1CO2`, which outcome is on record?
Its outcome is “inactive”.

With `Cc1ccc(CS(=O)Cc2ccc(C(=O)NC3CCCC(C)C3C)o2)cc1` (stereo not drawn) as the compound, how does the outcome read?
The outcome was “inactive”.

Which outcome does the source give for `CCOC(=O)c1nnn(-c2ccc(OC)cc2)c1N` here?
Its outcome is “inactive”.

For `OC(CNC1CCCc2ccccc21)COc1c(Cl)cccc1Cl` (stereo not drawn), which outcome is on record?
The outcome was “inactive”.

For `N#Cc1ccc(-c2ccc3c(c2)[C@@H]2[C@@H](CCN2S(=O)(=O)c2ccccc2F)[C@H](CO)N3)cc1`, which outcome is on record?
Its outcome is “inactive”.

For `C[C@H](CO)N1C[C@H](C)[C@@H](CN(C)Cc2ccccc2)Oc2ncc(-c3ccccc3)cc2C1=O`, which outcome is on record?
The outcome was “inactive”.

With `COCC(=O)Nc1ccc2c(c1)C(=O)N(C)[C@@H]1CC[C@H](CC(=O)NCc3ccccc3Cl)O[C@H]1CO2` as the compound, how does the outcome read?
The outcome was “inactive”.

Which outcome does the source give for `O=C(c1cccnc1)N1C[C@@H]2[C@H](c3ccccc31)[C@@H](CO)N2CC1CCCC1` here?
Its outcome is “inactive”.

With `C[C@@H]1CN([C@@H](C)CO)C(=O)c2cc(-c3ccccc3)cnc2O[C@@H]1CN(C)Cc1ccccc1` as the compound, how does the outcome read?
Its outcome is “inactive”.

With `COC(=O)C[C@@H]1CC[C@H]2[C@@H](COc3ccc(NC(=O)Cc4cccs4)cc3C(=O)N2C)O1` as the compound, how does the outcome read?
Its outcome is “inactive”.

With `Cc1cc(C)c(S(=O)(=O)Nn2cnnc2)c(C)c1` as the compound, how does the outcome read?
Its outcome is “inactive”.

With `c1ccc2[nH]c(SCc3cn4cccnc4n3)nc2c1` as the compound, how does the outcome read?
Its outcome is “inactive”.

For `C[C@@H]1CN([C@@H](C)CO)C(=O)c2cc(-c3ccccc3)cnc2O[C@H]1CN(C)C(=O)c1cccc(F)c1`, which outcome is on record?
Its outcome is “inactive”.

With `O=C(Nc1ccccc1F)N1C[C@@H]2[C@H](c3ccccc31)[C@@H](CO)N2C(=O)C1CC1` as the compound, how does the outcome read?
The outcome was “inactive”.
